Screening results as filed in PubChem.
ugtP null kill = growth inhibition of ugtP-null S. aureus, primary screen, RN4220 ugtP deletion, OD600 | 16 h | growth inhibition, % (no concentration beside the values) | 0.54% of 330,000 active; in the data active = growth inhibition above about 68%;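 note: plate controls were untreated wells for no effect and antibiotic for full effect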
BJeLR lethal = MLPCN primary cell-based screen for lethality selective to Ras in HRASV12 cells. BJeLR (HRASV12) viability, CellTiter-Glo ATP luminescence, 48 h. inhibition, % (no concentration beside the values). 0.17% of 300,000 active. AID 1554, 2009; in the data active = inhibition above about 50%
SSB-PriA inh = inhibitors of Klebsiella pneumoniae PriA binding to SSB C-terminal tail, primary screen, biochemical, AlphaScreen. AlphaScreen SSBct-PriA binding, biotinylated peptide. 0.6% of 430,000 active. inhibition, % at 33 µM. AID 1272365, 2023. PriA–SSB C-terminal tail interaction (Klebsiella pneumoniae); in the data active = inhibition mostly above about 37%, no sharp cut-off; inactive = mostly below about 20%;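 note: plate controls were negative control peptide for no effect and reference peptide for full effect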
MazEF act = activators of E. coli MazEF toxin-antitoxin RNase, primary screen, biochemical, fluorescence, uHTS; Endoribonuclease toxin MazF (Escherichia coli (strain K12)), P0AE70; FAM/BHQ RNA-DNA oligo cleavage fluorescence, 5 h; activation, % at 20 µM; 0.32% of 350,000 active; AID 504720, 2011; in the data active = activation above about 50%
Target sequence (P0AE70 whole entry, looked up): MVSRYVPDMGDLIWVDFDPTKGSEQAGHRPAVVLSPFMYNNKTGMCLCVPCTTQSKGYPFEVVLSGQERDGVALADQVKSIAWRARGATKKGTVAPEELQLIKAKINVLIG
Sa RN4220 lethal = growth inhibition of S. aureus RN4220, primary screen, OD600; 16 h; inhibition, % (concentration not given with the values); 0.33% of 330,000 active; AID 1259311, 2017; in the data active = inhibition above about 85%;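 note: plate controls were untreated cells for no effect and reference antibiotic for full effect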
* marks the source's active call; other numbers are inactive results; i = inactive; . = not tested or not shown; ! = a repeat was not active. An excerpt weighted towards active compounds, which were near 1.2% of everything screened.

SMILES | ugtP null kill | BJeLR lethal | SSB-PriA inh | MazEF act | Sa RN4220 lethal
O=C1C=CC(=O)C2C1C1(Cl)C(Cl)=C(Cl)C2(Cl)C1(Cl)Cl (stereo unspecified) | 97* | . | 5 | 2 | 88*
C/C(N)=C(/C#N)C(=O)CN1C(=O)NC(Cc2c[nH]c3ccccc23)C1=O (stereo unspecified) | -3 | 1 | 1 | -2 | 4
c1ccc(C2=NNC(c3ccccn3)=NN2)nc1 | 11 | 6 | 82*! | -4 | 0
COc1ccc(C(=O)Nc2nc(C)c(C(C)=O)s2)cc1S(=O)(=O)N1CCOCC1 | 1 | . | 7 | 69* | 4
O=C(NN=C/C=C/c1ccccc1)c1cccc(Br)c1 | -1 | . | 0 | . | -1
CCC(C)NC(=O)c1ccc(CNS(=O)(=O)c2ccc3c(c2)C(C)(C)C(=O)N3C)cc1 (stereo unspecified) | 8 | 4 | -4 | 107* | -3
Cc1cccc(NCc2ccc(O)c3ncccc23)c1 | -2 | 4 | 47* | 8 | 3
CCc1ccc(NC(=O)CC2C(=O)NCCN2C(=O)c2ccccc2OC)cc1 (stereo unspecified) | 5 | 4 | 2 | 1 | -3
Nc1nc2ncc(CNc3ccc(C(=O)N[C@@H](CCC(=O)O)C(=O)O)cc3)nc2c(=O)[nH]1 | 5 | -2 | -5 | 5 | 0
O=C(O)Cn1cc(/C=C2\C(=O)NC(=O)N(c3ccc(F)cc3)C2=O)c2ccccc21 | . | 1 | . | . | .
Fc1ccc(C[n+]2c(-c3ccccc3)cc(-c3ccccc3)cc2-c2ccccc2)cc1 | . | 1 | -16 | 20 | .
CCC1CCCCN1S(=O)(=O)c1ccc(C(=O)Nc2ccc3scnc3c2)cc1 (stereo unspecified) | . | . | -15 | . | .
Cc1ccccc1-c1ccc(/C=C2/SC(N3CCOCC3)=NC2=O)o1 | 3 | 10 | -5 | 151* | 9
COc1c(C=NNS(=O)(=O)c2ccc(C)cc2)c(CCN(C)C(C)=O)cc2c1OCO2 | -1 | . | . | . | 5
Oc1ccc(Cn2ccnc2)c2cccnc12 | -7 | 0 | 99* | -16 | 0
Cc1ccc2oc(=O)c3cnn(CC(=O)NC4CCC(C)CC4)c3c2c1 (stereo unspecified) | 7 | 2 | -8 | -7 | 18
CC(C)NC(=O)Nc1ccc2c(c1)C(=O)N([C@H](C)CO)C[C@H](C)[C@@H](CN(C)S(=O)(=O)c1ccccc1)OCCCC[C@@H](C)O2 | . | . | . | 5 | .
Cc1ccccc1Nc1nc(N)nc(CN2CCN(Cc3ccc4c(c3)OCO4)CC2)n1 | 6 | -2 | -2 | -8 | 9
COc1cccc(CNc2ccc3[nH]c(=O)[nH]c3c2)c1OCc1ccccc1 | 7 | -1 | 47* | 4 | 1
CC(C)C(=O)NNC(=O)c1ccccn1 | 3 | -14 | -13 | 2 | 3
Cc1ccc(N2C(=O)c3cccc4c([N+](=O)[O-])ccc(c34)C2=O)c2cccnc12 | 5 | 52* | -5 | 3 | 6
O=C(N[C@@H]1CCC(=O)N(CC[C@H](Sc2ccc(Br)cc2)c2ccccc2)CC1)OCc1ccccc1 | . | . | -1 | -10 | .
O=C(NCc1ccccc1)c1csc(Nc2ccccc2)n1 | . | . | -8 | . | .
COc1cc(C=NO)nc(-c2ccccn2)c1 | . | . | 83* | 3 | .
CCCCCCCCCC(=O)NC(CN1CCOCC1)C(O)c1ccccc1 (stereo unspecified) | -1 | . | . | . | 9
SMILES | ugtP null kill | BJeLR lethal | SSB-PriA inh | MazEF act | Sa RN4220 lethal
CN1CCN(NC(=O)Nc2cc(Cl)cc(Cl)c2)CC1 | 97* | 0 | -6 | 10 | 100*
O=C(Nc1ccc(F)cc1F)c1ccc(-n2cncn2)nc1 | 6 | 5 | -19 | 4 | -1
O=C(Nc1ccc(F)cc1)Nc1cc(OCC(F)(F)F)cc(OCC(F)(F)F)c1 | 100* | 11 | -20 | 42 | 92*
O=C(NCCOc1ccc(-c2ccccn2)nn1)c1ccco1 | . | . | 116* | . | .
COc1ccc([N+](=O)[O-])cc1NC(=O)Nc1ccccc1 | 83* | 1 | 10 | 9 | 95*
O=C(c1cccs1)N1N=C(c2ccccc2)CC1c1ccc2nccnc2c1 (stereo unspecified) | . | . | 37* | . | .
Brc1ccc(-c2ccc(C=NNc3nc4ccccc4[nH]3)o2)cc1 | 80 | . | 8 | . | 86*
CN1CCN(C(=O)C2=CC(c3ccc(Br)cc3)CC(OCCCCO)O2)CC1 (stereo unspecified) | 13 | . | . | . | 8
CC(=O)c1ccc(OC(=O)C2c3ccccc3Oc3ccccc32)cc1 | 7 | -6 | -10 | -3 | 1
CCCN1CCCc2cc(CCNC(=O)C(=O)NC(C)C)ccc21 | . | . | 22 | . | .
CCC(C)n1c(=O)c(C(=O)Nc2ccccc2S(N)(=O)=O)c(O)c2ccccc21 (stereo unspecified) | 76 | -1 | -13 | -2 | 103*
O=S1(=O)N=C(SCc2ccccn2)Nc2ccc(Cl)cc21 | . | . | -16 | . | .
O=C(/C=C\Nc1ccc2c(c1)OCO2)c1ccc(Cl)s1 | 5 | -6 | -19 | 86* | -5
CCCN1CCCc2cc(CCNS(=O)(=O)CCC)ccc21 | . | . | 112* | . | .
O=C(C=Cc1ccc(Cl)cc1)c1ccc([N+](=O)[O-])o1 | 99* | . | . | . | 79
COc1ccc(S(=O)(=O)n2nc(-c3cc(OC)c(OC)c(OC)c3)cc2N)cc1OC | 4 | . | -12 | 5 | 3
COc1cccc(Oc2c(C)oc3c(CN4CCOCC4)c(O)ccc3c2=O)c1 | 3 | . | -2 | -4 | 1
Cc1ccc(C)c2c1[nH]c1ccc([N+](=O)[O-])cc12 | 84* | 14 | -10 | 4 | 80
O=C(N1CCc2ncncc2C1)C1(c2ccc(Cl)cc2)CCCC1 | . | . | -7 | . | .
C#CCSc1nnnn1-c1ccc(Br)c(C)c1 | . | -13 | 83* | -12 | .
CN(C)CCCn1c(=S)[nH]c2ccccc2c1=O | 3 | 3 | -2 | -6 | 6
O=C(CN1C(=O)NC2(CCOc3ccccc32)C1=O)c1ccc(F)cc1 (stereo unspecified) | 1 | 3 | 6 | 3 | 3
C=CCn1c(SC(F)F)nc2scc(-c3ccco3)c2c1=O | 95* | 9 | -2 | -4 | 7
N#CC(=NNc1cccc([N+](=O)[O-])c1)C(=O)c1ccc(Br)cc1 | 89* | . | 16 | . | 94*
Cc1ccc(C(=O)Nc2ccc(Cl)cc2C(=O)c2ccccc2)cc1 | 92* | . | -3 | 3 | -4
COC(=O)N/N=C/c1ccc(-c2cc(Cl)ccc2Cl)o1 | . | -6 | . | 5 | .
